TRHR enhancer = TRH receptor (human) allosteric enhancement; enhancement, % at 2 µM; P34981; TRHR cells, fluo-8 calcium fluorescence, EC20 TRH enhancement; 360,000 compounds, 0.66% hits; AID 493056; in the data active = enhancement above about 30%; note: 0% is about no effect
Target sequence (P34981 whole entry, looked up): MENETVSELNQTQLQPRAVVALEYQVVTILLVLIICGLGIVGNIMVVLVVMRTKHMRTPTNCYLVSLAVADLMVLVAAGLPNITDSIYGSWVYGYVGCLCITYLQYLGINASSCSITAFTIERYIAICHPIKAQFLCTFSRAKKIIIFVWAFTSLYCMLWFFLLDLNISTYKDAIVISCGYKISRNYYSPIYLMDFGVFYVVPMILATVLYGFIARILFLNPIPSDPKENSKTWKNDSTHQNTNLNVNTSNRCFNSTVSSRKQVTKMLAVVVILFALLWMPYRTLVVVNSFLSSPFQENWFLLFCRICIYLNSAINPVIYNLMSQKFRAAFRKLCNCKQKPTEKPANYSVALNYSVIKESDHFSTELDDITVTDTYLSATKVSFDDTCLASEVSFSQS
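TRHR-expressing cells loaded with fluo-8 calcium dye were read kinetically (ex 480/em 530) during compound addition, then stimulated with an EC20 of TRH (10 nM final). Enhancement of the Gq-mediated intracellular calcium response was scored.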
D1 PAM = potentiators of human D1 dopamine receptor. P21728. HEK293 TREx D1 cells, calcium flux, dopamine EC20 potentiation. potentiation, % at 10 µM. 360,000 compounds, 0.036% hits; in the data active = potentiation above about 30%; note: 0% is about no effect
TRHR agonist = TRH receptor (human) agonism; AID 493084; 360,000 compounds, 0.18% hits; P34981; activation, % at 2 µM; TRHR cells, calcium flux fluo-8, FDSS agonist mode; note: 0% is about no effect
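TRHR-expressing cells loaded with fluo-8 calcium dye; 23 nL library compound pin-transferred, kinetic FDSS fluorescence (Ex 480/Em 530) recorded about 180 s for agonist-induced calcium release, before a 10 nM TRH EC20 addition for potentiator mode.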
D1 ag = agonists of human D1 dopamine receptor; HEK293 T-REx D1 cells, calcium flux, agonist mode; P21728; 360,000 compounds, 1% hits; activation, % at 2 µM; AID 504660; note: 0% is about no effect
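Agonism was scored from calcium flux recorded over 180 s (1 read/s) after pintool compound addition, following a 10-cycle baseline. Cells were inducible force-coupled HEK293 TREx D1, plated overnight at 30 C and loaded with no-wash calcium dye.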
D1 antag = human D1 dopamine receptor antagonism; HEK293 TREx D1 cells, calcium flux, dopamine EC80; active compounds read low; AID 504652; 360,000 compounds, 3.2% hits; P21728; activity change, negative = inhibition, % at 10 µM; in the data active = activity change below about -30%; note: % is set by controls: 0 for no effect and ±100 for the full control effect
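Cells carrying a force-coupled, tetracycline-inducible human D1 receptor report calcium flux. Each well gets a 10 s baseline, compound with 180 s monitoring, then an EC80 dopamine stimulus with a second 180 s kinetic read.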
An asterisk follows results filed as active; . = no result shown; ! = not confirmed by another sample. An excerpt weighted towards active compounds, which were near 4.7% of everything screened. Cut-off read from the data, not from the text of the source, unless noted: active = activation above about 30%; inactive = the rest.

SMILES | TRHR enhancer | D1 PAM | TRHR agonist | D1 ag | D1 antag
CCOc1ccc(-n2c(=O)c3sccc3n(CC(=O)NC3CCCCC3)c2=O)cc1 | 38.6* | -2.1 | -0.8 | 0.9 | 5.0
Cn1c(SCc2ccccc2Cl)nc2c([nH]c3ccccc32)c1=O | -5.5 | -3.2 | 0.2 | 0.0 | 2.5
Cc1ccc(CN2C(=O)c3ccccc3Sc3ccc(C(=O)NCc4ccco4)cc32)cc1 | -4.6 | -1.3 | 0.4 | 2.6 | -4.5
CCOC(=O)c1ccc(NC(=O)CCc2c(C)n(CC)c3cc(-c4ccccc4OC)nn3c2=O)cc1 | 5.8 | 5.2 | 0.0 | 2.0 | -2.3
Cc1ccc(NC(=O)CS(=O)(=O)c2nc(-c3ccc(C)cc3)cn2-c2ccc(C)cc2)cc1 | 1.0 | 0.6 | 1.8 | 6.7 | -10.8
CCC(=O)c1cc(F)ccc1OCC(=O)N1CCN(c2ccc(F)cc2)CC1 | -5.5 | -7.8 | -0.3 | 6.5 | -33.8*
Cc1ccc(NC(=O)C2CCCN(c3ncnc4onc(C)c34)C2)c(Cl)c1 (stereo unspecified) | -7.5 | -7.5 | 0.1 | 14.5 | -53.9*
CCN1CN(CCc2ccccc2)CNC1=S | -1.9 | -0.9 | 0.2 | 1.5 | 1.2
O=C(Cn1c(=O)n(-c2ccc(F)cc2)c(=O)c2sccc21)NC1CCCCC1 | -1.1 | -3.2 | 0.0 | 1.4 | -61.3*
C=CCC1NS(=O)(=O)OC(CCCC)C1O (stereo unspecified) | 33.6* | 4.5 | -0.5 | 2.5 | 12.4
CN(CCNC(=O)c1ccc(CS(=O)(=O)c2c(Cl)cccc2Cl)o1)CCc1ccccc1 | 0.1 | -13.4 | -0.3 | 4.5 | -56.5*
CCC1=NN2C(=N)/C(=C/c3c(C)nn(-c4ccccc4)c3Cl)C(=O)N=C2S1 | -2.8 | -3.5 | -0.6 | -0.2 | -4.8
NS(=O)(=O)c1ccc(NC(=O)CSc2nc3ccccc3[nH]2)cc1 | 4.1 | -15.2 | -0.1 | 3.3 | -84.4*
CCNS(=O)(=O)c1ccc(NC(=O)Nc2ccccc2OC)cc1 | -6.7 | -8.1 | -0.1 | 1.5 | -5.3
COc1cc(OC)c(OC)cc1CN1CCN(Cc2ccco2)CC1 | 4.7 | 0.8 | 0.0 | 4.3 | -33.2*
CCc1c(C)nc2nncn2c1Nc1ccc(C(C)C)cc1 | -4.6 | -1.6 | -2.3 | 0.6 | -0.4
COc1ccccc1C(=O)NCC(C)(C)CN=C1NS(=O)(=O)c2ccccc21 | -8.4 | 1.7 | 0.2 | 0.4 | 4.3
COc1cccc(C(CNc2ccc(S(=O)(=O)N3CCN(C)CC3)cc2[N+](=O)[O-])N(C)C)c1 (stereo unspecified) | 0.0 | -7.2 | 0.0 | 7.6 | -22.1
COc1ccc(C(=O)N(C)CCCC2CCCC2)cc1OC1CCN(C(C)C)CC1 | 2.8 | -3.5 | -0.3 | 16.6 | -46.7*
COc1ccc(CNCCC(c2ccc3c(c2)OCO3)c2ccccc2OC)cc1 (stereo unspecified) | 3.8 | -3.4 | 2.0 | 79.5* | 8.6
Cc1nc(-c2ccc(Cl)cc2)sc1C1(C)CC(c2ccc(C#N)cc2)=NO1 (stereo unspecified) | -3.0 | 0.3 | 0.6 | 3.2 | 14.7
N#Cc1ccccc1CSc1nnc(-c2ccc(Br)cc2)o1 | -7.7 | -3.6 | -0.7 | 3.9 | 1.4
CCc1cc(=O)oc2cc(C)cc(OCC(=O)N3CCC(C(=O)NC(C)C)(c4ccccc4)CC3)c12 | -21.7 | -8.0 | 0.1 | 1.1 | -37.5*
O=C(Nc1ccc2c(c1)OCO2)c1ccc[n+]([O-])c1 | -7.4 | 3.1 | 0.1 | 0.3 | -38.7*
CC1CN(C(=O)COC(=O)c2cc(=O)c3ccccc3o2)CC(C)O1 (stereo unspecified) | 9.2 | . | 1.6 | 6.5 | -12.2
SMILES | TRHR enhancer | D1 PAM | TRHR agonist | D1 ag | D1 antag
CC(C)(C)c1ccc(O)c(N=Cc2cc(Br)ccc2O)c1 | 2.1 | 1.2 | 2.7 | 10.5 | 13.5
CCc1ccc(C2=C(C)C(N3CCC(C(=O)Nc4ccc(F)cc4)CC3)=NS2(=O)=O)cc1 | -1.6 | -6.1 | 0.4 | -0.4 | 0.3
CC1=C(C(=O)NCc2cccc(F)c2)C2(CCCCC2)OC1=O | 28.4 | 0.7 | -0.6 | -0.4 | -6.5
CN1CCN(/N=C/c2ccc(N(c3ccccc3)c3ccccc3)cc2)CC1 | 15.0 | 1.8 | 0.0 | 5.3 | 24.1
CCNc1nc(N2CCOCC2)nc(N(c2ccccc2)c2ccccc2)n1 | 36.8* | -8.2 | -1.1 | -0.4 | 15.2
CCCCCCCCOC(=O)c1ccc(N)cc1 | 2.3 | -4.3 | 0.1 | 1.1 | -6.8
CCOc1ncccc1C(=O)OCC(=O)Nc1ccc(S(=O)(=O)N2CCOCC2)cc1 | 4.6 | 0.0 | 0.4 | 5.6 | -15.5
CCOC(=O)C1CCN(CCC(=O)Nc2ccc(Br)c(C)c2)CC1 | 19.7 | -5.8 | 1.8 | 136.3*! | 3.5
Cc1ccc(NC(=O)NCc2cccnc2)cc1C | 10.1 | 1.8 | -0.3 | 0.9 | 0.7
COc1ccc(NC(=O)COCc2cc(-c3cccs3)on2)cc1 | -0.1 | -7.2 | -0.7 | 1.0 | -6.8
CCC(=O)N1CCc2cc(Br)cc(S(=O)(=O)CCC(=O)Nc3ccc(C)c(F)c3)c21 | 3.2 | 0.4 | -0.6 | -0.1 | -4.7
Cc1ccc(CNC(=O)c2nn(-c3ccc(Cl)cc3)nc2CO)cc1 | 0.2 | 0.3 | -1.4 | 2.0 | -7.0
Cc1c(C)c2ccc(OCC(=O)N3CC[C@@]4(O)CCCC[C@H]4C3)cc2oc1=O | 4.9 | 0.8 | 0.4 | 1.9 | -11.3
CCOc1ccccc1NC(=O)Nc1nnc(N(C)Cc2ccccc2)s1 | -1.6 | -0.8 | -0.3 | -2.0 | -21.1
Cc1ccc(NN2C(=O)C=C(c3ccc(Cl)cc3)C2=O)cc1 | -1.9 | -8.4 | 1.3 | 3.3 | -39.0*
CN(CC(=O)Nc1ccccc1Br)c1ncnc2sccc12 | 0.2 | -10.9 | 0.0 | 12.7 | -34.7*
CC(C)c1ccc(NC(=O)c2ccc3c(c2)CCCN3S(C)(=O)=O)cc1 | -3.1 | 2.5 | -0.4 | -1.1 | -13.4
CCN(CC)C(=O)CC(c1ccc(N(C)C)cc1)c1c(OC)cc(OC)c2ccc(=O)oc12 (stereo unspecified) | 0.3 | 2.0 | -0.7 | 0.8 | 4.8
CN(C(=O)CSc1nc2ccc(NC(=O)c3cccc(F)c3)cc2s1)c1ccccc1 | 0.8 | -1.4 | 0.2 | 0.3 | -7.4
COc1ccccc1CNC(=O)c1cnn(-c2ccc(F)cc2F)c1C1CCN(C(=O)OC(C)(C)C)CC1 | -5.6 | -8.2 | -1.0 | 0.1 | -59.2*
Cc1ccc(C)c2nc3sc(C(=O)N4CCOCC4)c(N)c3cc12 | -6.5 | 0.9 | -0.2 | 1.2 | 3.8
O=C(C[n+]1ccc(C(=O)c2ccccc2)cc1)Nc1ccc(C(F)(F)F)cc1 | 2.5 | -2.8 | -0.1 | 2.1 | -42.8*
Cc1ccc(C)c(CNC(=O)C2CCCCN2S(=O)(=O)c2ccc(F)cc2)c1 (stereo unspecified) | -1.1 | -5.5 | -0.9 | 44.1* | -37.4*
COc1ccc(CCNC(=O)c2csc3c2CCCC3)cc1OC | 4.3 | -0.3 | -0.7 | 3.6 | 1.0
O=C(c1ccc(Cl)cc1Cl)N1CCC(C(=O)N2CCOCC2)CC1 | -3.8 | -2.1 | 0.5 | 0.1 | -11.7
COCc1cc(C)nc(OCC(=O)N/N=C/c2ccc(C)cc2)c1C#N | 0.0 | -2.2 | -0.5 | 3.1 | -57.1*
Cc1cccn2c(=O)cc(COc3cccc(NC(=O)c4cccc(Cl)c4)c3)nc12 | 5.3 | -3.4 | -0.4 | -1.5 | -14.0
